Assay outcomes from PubChem.
HDAC3 inh: blocks human histone deacetylase 3 | inhibition, % at 8.3 µM | O15379 | recombinant HDAC3, fluorogenic peptide/trypsin coupled, fluorescence | 0.15% of 320,000 active; in the data active means inhibition above about 26%, passing the limit was not always enough; inconclusive means no clear call, values can overlap the other calls
Target sequence (O15379 whole entry, looked up): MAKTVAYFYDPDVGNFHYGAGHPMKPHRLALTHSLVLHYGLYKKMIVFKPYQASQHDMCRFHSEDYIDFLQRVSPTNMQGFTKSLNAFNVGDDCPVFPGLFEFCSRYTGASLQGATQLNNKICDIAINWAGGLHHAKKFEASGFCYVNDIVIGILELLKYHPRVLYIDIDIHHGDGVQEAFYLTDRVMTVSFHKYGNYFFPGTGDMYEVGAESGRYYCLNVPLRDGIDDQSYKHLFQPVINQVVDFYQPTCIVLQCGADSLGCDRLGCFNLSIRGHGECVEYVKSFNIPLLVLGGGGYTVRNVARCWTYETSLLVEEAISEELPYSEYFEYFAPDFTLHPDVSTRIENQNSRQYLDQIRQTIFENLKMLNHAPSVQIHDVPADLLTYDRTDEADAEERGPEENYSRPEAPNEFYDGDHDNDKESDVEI
GC-B act: GC-B (human) receptor activation | HEK293-GC-B cells, CNP EC30, cGMP TR-FRET; 0% at EC30 CNP, 100% saturating CNP | P20594 | 0.11% of 370,000 active | activation, % at 10 µM;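 active means activation at 10 µM reaching about 35% in either raw or pattern-adjusted values, limit read from the data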
GC-A act: GC-A (human) enzyme activation; AID 1671463; 0.14% of 370,000 active; activation, % at 10 µM; HEK293 GC-A cells, cGMP TR-FRET, EC30 ANP; 0% at EC30 ANP, 100% saturating ANP; in the data active means activation above about 40%
ALR H2O2 inh: human ALR oxidase inhibition via reduced H2O2; P55789; purified ALR, DTT oxidation, H2O2 HRP-luminol luminescence; inhibition, % (concentration not given with the values); 3.8% of 290,000 active;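 active means mean replicate inhibition above about 79%, with every replicate also reaching it, limit read from the data; inconclusive means only one of the two criteria met; inactive means mean below limit and not every replicate reaching it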
Numbers without * were called inactive; ? = inconclusive; . = no result given. The full list was thinned out, with hits kept by preference.

SMILES | HDAC3 inh | GC-B act | GC-A act | ALR H2O2 inh
O=[N+]([O-])c1cc([N+](=O)[O-])c2nonc2c1Nc1ccccc1O | 13.6 | -5.7 | 2.0 | 99.0*
COC(=O)CSc1nc2sc3c(c2c(=O)[nH]1)CCC3 | 4.6 | -2.8 | 0.8 | 4.5
COc1ccc(-c2nc(CSCC(=O)NCc3ccco3)c(C)o2)cc1 | 4.2 | . | . | 99.2*
NCCCCCc1nnc(SCC(=O)Nc2cccc(Cl)c2)o1 | -11.8 | 2.9 | -1.2 | 92.3*
N#C/C(=N\Nc1ccccc1)C(N)=S | 6.8 | 5.0 | 2.5 | 92.3*
N#Cc1c(NC(=O)C2CC=CCC2C(=O)O)sc2c1CCCCCC2 (stereo not given) | 7.0 | -3.0 | -0.9 | .
Cc1ccc(CNc2ccc3c(c2)nc(C)n3C)cc1 | -0.7 | 5.1 | 3.4 | .
O=C(O)c1cccc(N2C(=O)CSC2=S)c1 | -0.3 | -0.1 | 5.4 | 79.1*
Cc1cc(C)c(NC(=S)N(CCCN2CCN(C)CC2)Cc2cccs2)c(C)c1 | 8.2 | 2.1 | -0.3 | .
CCc1nc(N)c(C#N)c(-c2ccc(O)c(OC)c2)c1C | -2.3 | -5.5 | -2.0 | 55.5
O=[N+]([O-])c1c(Nc2ccccc2O)cc(N2CCOCC2)c2nonc12 | -10.3 | 19.1 | 14.0 | -42.9
CCOC(=O)CC[C@H]1CC[C@]2(CCCN(C(=O)c3ccc4ccccc4n3)C2)O1 | . | 0.7 | 1.5 | .
O=C(CNC(=O)COc1ccccc1)NCc1ccccc1F | -4.9 | 1.2 | 2.7 | -4.2
CCCn1nnnc1SCC(=O)c1ccc2c(c1)OCCO2 | 49.8* | 0.6 | 3.3 | 35.9
COc1ccc(CNc2ccc(Br)cc2)cc1 | -4.4 | -1.0 | 5.6 | 98.2*
CN(C)c1cccc(C(=O)Nc2ccc(N3CCOCC3)cc2)c1 | -0.9 | 0.7 | 0.5 | 90.6*
O=S(=O)(NC1=NCCCCC1)c1ccc2sc(NS(=O)(=O)c3ccc4ccccc4c3)nc2c1 | -6.8 | 1.1 | -2.1 | 87.2*
N#Cc1c2n(c3c(=S)nc[nH]c13)CCCCC2 | 9.4 | -0.5 | -2.0 | 92.7*
O=C1CSC(c2cccc(F)c2)N1c1ccccc1 (stereo not given) | 8.4 | 12.2 | 4.7 | 98.4*
Oc1ccc(Nc2ncnc3c2oc2ccccc23)cc1 | 4.4 | -0.7 | -4.3 | 41.9
CC(C)CCn1cnc2c(c1=O)c1nc3ccccc3nc1n2Cc1ccc2c(c1)OCO2 | . | 50.1* | 39.2 | .
C[C@@H]1ON(C)[C@H]2C[C@H]3c4cc(-c5ccc6c(c5)OCO6)ccc4CCN3C[C@@H]12 | . | 4.0 | -4.3 | .
O=C1Nc2ccccc2N(O)N1c1cc(-c2cccc(Cl)c2)no1 | 3.0 | 1.8 | 0.8 | 79.2*
CC(C)C(=O)Nc1nnc(NC(=S)Nc2ccccc2)s1 | 7.4 | 3.1 | -0.6 | 81.9*
CCN1CCN(C(=O)C2CCC(CNS(=O)(=O)c3ccccc3)CC2)CC1 (stereo not given) | ? | -0.3 | 1.7 | 0.9
SMILES | HDAC3 inh | GC-B act | GC-A act | ALR H2O2 inh
CC(=O)Nc1ccc(NC(=O)CSc2nnc(-c3cccnc3)o2)cc1 | -7.6 | -2.2 | 1.3 | 98.2*
COC(=O)[C@]12C[C@H](CC(=O)N3CCN(C(=O)C4CC4)CC3)C(=O)N(Cc3ccc(Cl)cc3Cl)C1=C[C@H](C(C)C)O[C@@H]2C1CC1 | . | -3.4 | -15.9 | .
Cc1nnc(SCC(=O)c2ccc(Cl)cc2)n(N)c1=O | ? | -0.9 | -2.4 | 99.1*
CC(=O)N1CCN=C1SCc1ccccc1Cl | -2.7 | -9.9 | -1.8 | 100.8*
Cc1cc(C)c(S(=O)(=O)Nc2ccccc2)c(C)c1 | . | 0.1 | -3.6 | .
N=C(N)SCc1cn2ccccc2n1 | 2.0 | 0.9 | 0.6 | 97.6*
COCc1[nH]nc2c1C(c1ccc(F)cc1)NC2=O (stereo not given) | . | 12.7 | 3.2 | .
CCN(CCCNC(=O)C1CCN(S(=O)(=O)c2c(C)[nH]c(=O)[nH]c2=O)CC1)c1cccc(C)c1 | -3.0 | . | . | .
CC1Cc2nc(SCC(N)=O)n(C)c(=O)c2S1 (stereo not given) | 7.5 | -1.3 | -4.1 | 0.6
Cc1cc(NC(=O)CSc2ccc3ccccc3c2)no1 | 4.1 | -2.9 | 0.1 | 98.8*
COc1ccc(-c2csc(C(C)(NC(C)=O)c3ccccc3)n2)cn1 (stereo not given) | . | 0.6 | -1.1 | .
Cc1ccc(NC(=O)CSc2nc3ccccc3c(=O)n2CCCN2CCCCC2)cc1C | 3.1 | 7.1 | -5.7 | 98.2*
Cc1noc(C)c1S(=O)(=O)N1CCC(C(=O)N2CCC(C)CC2)CC1 | 0.0 | 3.9 | -4.1 | -2.4
COc1cc(N=Nc2c(C)n(C)n(-c3ccccc3)c2=O)ccc1N | 3.2 | -3.9 | -6.7 | 98.5*
Cc1cc(NC(=O)c2ccc(C#N)cc2)on1 | -0.8 | -1.2 | 2.2 | .
COc1cc(/C=C2/SC(=S)N(Cc3ccccc3)C2=O)ccc1O | 10.7 | 2.1 | 2.1 | -1.9
